The record followed here is PubChem BioAssay (NCATS).

Values without a mark were called inactive. Results filed as inconclusive are left out. The source made the active and inactive calls. Unless noted, calls follow the shape of the dose curve; as a rule, active = well fitted curve in either direction with a large enough effect (not every such curve was filed as active); inconclusive = small, poorly fitted or top-dose-only effect, or another doubt; inactive = flat fitted curve, though single readings scatter.

Assay [1] deals with Lysosomal acid glucosylceramidase (Homo sapiens) (UniProt P04062). In words: Glucocerebrosidase-p2 (AID 348; in the data active = potency below about 10 µM; also: potency is read from the fitted curve at half-maximal effect). The following applies: purified GBA, blue fluorogenic substrate, 40 min. In short, it runs like this:
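Normal human glucocerebrosidase (0.2 nM) with blue fluorogenic substrate (80 uM final) in citrate/phosphate pH 5.9 with 10mM sodium taurocholate, 0.01% tween-20; 40 min RT, NaOH/glycine stop; fluorescence Ex 365/Em 440; AC50 from a titration from 0.6 nM upwards.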

A short description of assay [2]: AP1 Signaling Pathway (AID 357).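 Also: ME-180 reporter cells stimulated with EGF at its EC50 level; % is scaled to controls: 0 for no effect and ±100 for the full control effect.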 The conditions noted are these: ME-180 AP-1-bla reporter, EGF-induced, beta-lactamase ratio, 5 h; at 7.69 µM (top of the series) unless noted. In short, it runs like this:
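In this screen, ME-180 cells in Opti-MEM with 0.5% dialyzed FBS received EC50 EGF and compound titrations for 5 h. AP-1 reporter beta-lactamase was detected via CCF4 ratio, giving AC50 for positive and negative modulators.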

Assay [3] is described as follows: NFAT Signaling Pathway (AID 444).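 Also: carbachol stimulus at about its EC50 of 1 µM final; % is scaled to controls: 0 for no effect and ±100 for the full control effect.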 The conditions noted are these: Jurkat NFAT-bla M1, carbachol, beta-lactamase ratio, 5 h; at 7.69 µM (top of the series) unless noted. The method in brief:
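Read-out: CCF4 FRET ratio (460 nm/530 nm) after 1 h RT dye loading, used for %activity and AC50 from titration series. Cells: Jurkat NFAT-β-lactamase/M1 line, treated with compound plus 1 uM carbachol for 5 h, 37 °C.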

Assay [4] can be described thus: Stat Signaling Pathway (AID 446).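 Also: ME-180 cervical cancer cells given 40 pM IL-6 alongside compound; SIE-controlled beta-lactamase reporter measured as 460/530 nm FRET emission ratio; % is scaled to controls: 0 for no effect and ±100 for the full control effect.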 The conditions noted are these: ME-180 (cervical carcinoma) SIE beta-lactamase reporter, IL-6 stimulated, 5 h; at 7.69 µM (top of the series) unless noted. The method in brief:
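Emission at 460 and 530 nm (excitation 405 nm) reports SIE-controlled beta-lactamase in ME-180 cells. Cells received compound with 40 pM IL-6 for 5 hrs at 37 C; data scaled between 300 pM IL-6 and 125 nM JAK-inhibitor controls.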

The target in assay [5] is Glucocorticoid receptor (Homo sapiens) (UniProt P04150). Briefly: GR-GFP Redistribution (AID 450;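 active = compounds whose dose series gives a full or clear partial fitted curve of increased nuclear translocation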; also: potency is read from the fitted curve at half-maximal effect). The following applies: U2OS GR-GFP nuclear translocation, laser cytometry, 2 h.
Assay [6] deals with Mitogen-activated protein kinase 10 (Mus musculus) (UniProt Q61831). Briefly: JNK3 AlphaScreen Assay (AID 530).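 Also: kinase came from lysate of stimulated human HepG2 cells; signal reports phosphorylation of biotinylated GST-cJun 1-79 at Ser73 with 10 µM ATP; % is scaled to controls: 0 for no effect and ±100 for the full control effect.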 The following applies: JNK3 lysate, c-Jun phosphorylation; series mostly up to 57.1 µM. In short, it runs like this: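 Kinase buffer: 20 mM Tris-HCl pH 7.6, 10 mM MgCl2, 1 mM DTT, 0.1 mM Na3VO4, 0.01% Tween-20; ATP 10 uM. Substrate biotin-GST-cJun(1-79), enzyme from activated HepG2 lysates. Detection by Ser73 phospho-antibody AlphaScreen.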
Background: Bead proximity is the source of the signal in Alpha formats.

Assay [7] concerns the target 3',5'-cyclic-AMP phosphodiesterase 4B (Homo sapiens) (UniProt Q07343). In words: qHTS Assay for Inhibitors of PDE-IV (AID 607; active = well fitted activation curve with a large enough effect in the main read-out, with a control signal flat, not every such curve was filed as active; also: % of control where 0% means no effect). The conditions noted are these: HEK293 ACTOne CNG channel cells, membrane potential fluorescence; series mostly up to 22.9 µM. In short, it runs like this: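 The readout is membrane depolarisation from a cAMP-sensing CNG channel, detected with a potential dye at ex 535/em 590. Cells were HEK293-derived (endogenous PDE-IV) at 1000 cells/well, titrated up to 22.9 uM final.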

The target of assay [8] is Glucocorticoid receptor (Homo sapiens) (UniProt P04150). Briefly: GR-EFC Redistribution (AID 451; calls by dose curve; also: potency is read from the fitted curve at half-maximal effect). The conditions noted are these: CHO-K1 GR-EFC translocation, beta-gal luminescence, 2 h. The method in brief:
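Translocation of GR-ED fusion to nuclear EA restores b-gal, read by luminescence after 1 h room-temperature detection. Engineered CHO-K1 biosensor cells, 1,000/well, exposed 2 h at 37 C to titrations up to 46 uM final.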

Assay [9] concerns the target Cytochrome P450 1A2 (Homo sapiens) (UniProt P05177). In words: p450-cyp1a2 (AID 410; calls by dose curve; also: potency is read from the fitted curve at half-maximal effect;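 as to activity change, negative = inhibition: -100% = full effect of reference inhibitor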). The following applies: recombinant CYP1A2, luciferin-ME demethylation, luminescence; series mostly up to 11.4 µM. In short, it runs like this: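 Read-out is luminescence from luciferin produced by CYP1A2 demethylation of Luciferin-ME (100uM, at Km). Detection reagent stopped the 60 min NADPH-dependent reaction; signals were normalized to 57 uM furafylline.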

Assay [10] deals with Cytochrome P450 2D6 (Homo sapiens) (UniProt P10635). In words: qHTS Assay for Inhibitors and Substrates of Cytochrome P450 2D6 (AID 891; active = well fitted inhibition curve with a large enough effect;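 also: luciferin methyl ether substrate demethylated by CYP2D6 with NADPH regeneration; % is scaled to controls: 0 for no effect and ±100 for the full control effect; nearly all actives have a fitted effect of over 60% in size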). The conditions noted are these: recombinant CYP2D6, luciferin-ME EGE luminescence; series mostly up to 11.4 µM. The method in brief: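 Luminescent read-out of luciferin formed by 5 nM human CYP2D6 demethylating 30 uM Luciferin-ME EGE (Km level) over 60 min at room temperature after NADPH regeneration addition. Data normalized to full inhibition by 1.43 uM quinidine.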
(qHTS replaces the single test concentration by a dilution series.)

The target in assay [11] is Cytochrome P450 2C19 (Homo sapiens) (UniProt P33261). In words: qHTS Assay for Inhibitors and Substrates of Cytochrome P450 2C19 (AID 899; active = well fitted inhibition curve with a large enough effect; also: % is scaled to controls: 0 for no effect and ±100 for the full control effect; nearly all actives have a fitted effect of over 60% in size). The following applies: recombinant CYP2C19, luciferin-H EGE luminescence; series mostly up to 11.4 µM. In short, it runs like this:
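Luminescence readout of luciferin formed from 10uM Luciferin-H EGE (KM level) by 5 nM CYP2C19 in 50mM KPO4. 60 min NADPH-driven reaction at 37C after 10 min compound preincubation; data scaled to 57uM ketoconazole inhibition.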

Sequence of Cytochrome P450 1A2 (Homo sapiens) (P05177 whole entry, looked up): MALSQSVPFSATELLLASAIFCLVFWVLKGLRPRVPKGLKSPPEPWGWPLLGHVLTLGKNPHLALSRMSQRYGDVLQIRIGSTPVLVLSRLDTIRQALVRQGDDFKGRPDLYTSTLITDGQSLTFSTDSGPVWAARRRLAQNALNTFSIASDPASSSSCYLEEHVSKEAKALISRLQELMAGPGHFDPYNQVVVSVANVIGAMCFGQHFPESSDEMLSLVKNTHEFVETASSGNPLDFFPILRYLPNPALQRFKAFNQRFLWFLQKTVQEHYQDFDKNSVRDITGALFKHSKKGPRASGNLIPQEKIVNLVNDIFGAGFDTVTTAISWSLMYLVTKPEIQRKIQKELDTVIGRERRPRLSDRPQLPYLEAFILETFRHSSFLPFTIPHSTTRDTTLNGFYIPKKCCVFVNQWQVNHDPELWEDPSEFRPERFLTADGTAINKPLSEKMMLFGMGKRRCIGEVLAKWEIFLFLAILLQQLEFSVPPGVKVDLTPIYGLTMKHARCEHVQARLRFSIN
Sequence of 3',5'-cyclic-AMP phosphodiesterase 4B (Homo sapiens) (Q07343 whole entry, looked up): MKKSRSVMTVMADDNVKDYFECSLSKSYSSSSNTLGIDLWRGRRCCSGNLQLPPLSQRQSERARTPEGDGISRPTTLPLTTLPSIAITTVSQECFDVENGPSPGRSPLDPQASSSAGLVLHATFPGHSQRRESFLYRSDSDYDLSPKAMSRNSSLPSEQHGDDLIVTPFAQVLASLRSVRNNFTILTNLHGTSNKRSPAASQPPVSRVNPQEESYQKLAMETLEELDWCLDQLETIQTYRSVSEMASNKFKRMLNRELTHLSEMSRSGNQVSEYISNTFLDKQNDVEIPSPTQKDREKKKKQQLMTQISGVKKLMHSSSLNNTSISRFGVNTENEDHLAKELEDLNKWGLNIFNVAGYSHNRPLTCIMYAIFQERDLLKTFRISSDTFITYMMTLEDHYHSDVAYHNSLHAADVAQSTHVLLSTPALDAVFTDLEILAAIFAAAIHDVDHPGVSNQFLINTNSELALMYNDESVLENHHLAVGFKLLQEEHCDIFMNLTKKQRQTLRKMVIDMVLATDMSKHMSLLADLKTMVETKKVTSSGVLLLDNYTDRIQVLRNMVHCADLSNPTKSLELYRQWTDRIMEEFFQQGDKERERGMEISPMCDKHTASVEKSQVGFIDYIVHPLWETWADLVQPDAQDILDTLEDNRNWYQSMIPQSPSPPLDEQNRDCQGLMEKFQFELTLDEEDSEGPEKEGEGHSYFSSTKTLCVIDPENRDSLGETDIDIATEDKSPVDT
Sequence of Lysosomal acid glucosylceramidase (Homo sapiens) (P04062 whole entry, looked up): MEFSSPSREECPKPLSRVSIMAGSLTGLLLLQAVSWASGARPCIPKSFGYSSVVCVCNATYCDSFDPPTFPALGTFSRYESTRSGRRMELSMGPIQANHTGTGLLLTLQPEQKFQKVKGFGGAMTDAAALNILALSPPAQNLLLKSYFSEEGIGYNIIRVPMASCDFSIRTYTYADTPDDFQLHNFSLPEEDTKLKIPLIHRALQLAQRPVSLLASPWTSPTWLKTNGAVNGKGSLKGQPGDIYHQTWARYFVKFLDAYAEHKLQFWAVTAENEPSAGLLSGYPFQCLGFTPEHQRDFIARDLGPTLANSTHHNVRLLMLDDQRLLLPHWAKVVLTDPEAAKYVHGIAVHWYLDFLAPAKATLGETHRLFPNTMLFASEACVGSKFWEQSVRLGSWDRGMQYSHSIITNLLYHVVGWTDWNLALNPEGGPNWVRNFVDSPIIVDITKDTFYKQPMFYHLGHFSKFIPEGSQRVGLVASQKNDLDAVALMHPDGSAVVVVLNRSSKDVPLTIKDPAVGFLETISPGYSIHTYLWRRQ
Sequence of Glucocorticoid receptor (Homo sapiens) (P04150 whole entry, looked up, the tested form may be a part): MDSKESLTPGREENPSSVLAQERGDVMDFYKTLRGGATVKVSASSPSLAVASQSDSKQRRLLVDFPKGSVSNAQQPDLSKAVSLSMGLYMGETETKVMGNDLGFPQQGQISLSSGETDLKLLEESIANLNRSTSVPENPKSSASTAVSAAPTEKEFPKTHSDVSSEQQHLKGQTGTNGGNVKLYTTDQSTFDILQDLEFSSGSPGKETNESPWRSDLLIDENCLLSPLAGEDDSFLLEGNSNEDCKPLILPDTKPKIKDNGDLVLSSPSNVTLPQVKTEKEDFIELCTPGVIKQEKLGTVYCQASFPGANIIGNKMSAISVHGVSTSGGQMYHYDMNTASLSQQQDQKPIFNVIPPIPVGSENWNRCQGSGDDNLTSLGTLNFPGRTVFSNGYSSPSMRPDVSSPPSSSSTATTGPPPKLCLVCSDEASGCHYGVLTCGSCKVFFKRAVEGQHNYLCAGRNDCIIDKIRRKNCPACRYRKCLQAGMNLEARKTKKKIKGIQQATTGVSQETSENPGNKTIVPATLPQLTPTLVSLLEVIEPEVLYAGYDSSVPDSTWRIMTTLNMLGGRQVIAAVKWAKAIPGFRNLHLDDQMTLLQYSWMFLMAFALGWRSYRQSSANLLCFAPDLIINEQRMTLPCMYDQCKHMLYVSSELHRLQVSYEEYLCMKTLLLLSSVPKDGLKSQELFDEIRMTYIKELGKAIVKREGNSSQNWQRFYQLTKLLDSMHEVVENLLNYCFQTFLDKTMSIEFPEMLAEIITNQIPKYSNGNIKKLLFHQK
Sequence of Cytochrome P450 2D6 (Homo sapiens) (P10635 whole entry, looked up): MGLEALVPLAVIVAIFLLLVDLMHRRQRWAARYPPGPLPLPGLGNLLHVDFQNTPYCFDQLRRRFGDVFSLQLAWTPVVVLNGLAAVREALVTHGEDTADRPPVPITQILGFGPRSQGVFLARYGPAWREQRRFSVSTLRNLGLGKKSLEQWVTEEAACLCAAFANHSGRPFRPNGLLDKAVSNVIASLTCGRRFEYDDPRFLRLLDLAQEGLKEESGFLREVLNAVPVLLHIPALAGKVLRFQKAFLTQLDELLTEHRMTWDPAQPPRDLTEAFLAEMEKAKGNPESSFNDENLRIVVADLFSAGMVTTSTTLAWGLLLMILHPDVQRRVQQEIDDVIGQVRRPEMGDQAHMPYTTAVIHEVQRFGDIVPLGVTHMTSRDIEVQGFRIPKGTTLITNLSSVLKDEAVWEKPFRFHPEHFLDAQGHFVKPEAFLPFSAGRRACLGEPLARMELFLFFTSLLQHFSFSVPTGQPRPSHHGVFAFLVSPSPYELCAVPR
Sequence of Cytochrome P450 2C19 (Homo sapiens) (P33261 whole entry, looked up): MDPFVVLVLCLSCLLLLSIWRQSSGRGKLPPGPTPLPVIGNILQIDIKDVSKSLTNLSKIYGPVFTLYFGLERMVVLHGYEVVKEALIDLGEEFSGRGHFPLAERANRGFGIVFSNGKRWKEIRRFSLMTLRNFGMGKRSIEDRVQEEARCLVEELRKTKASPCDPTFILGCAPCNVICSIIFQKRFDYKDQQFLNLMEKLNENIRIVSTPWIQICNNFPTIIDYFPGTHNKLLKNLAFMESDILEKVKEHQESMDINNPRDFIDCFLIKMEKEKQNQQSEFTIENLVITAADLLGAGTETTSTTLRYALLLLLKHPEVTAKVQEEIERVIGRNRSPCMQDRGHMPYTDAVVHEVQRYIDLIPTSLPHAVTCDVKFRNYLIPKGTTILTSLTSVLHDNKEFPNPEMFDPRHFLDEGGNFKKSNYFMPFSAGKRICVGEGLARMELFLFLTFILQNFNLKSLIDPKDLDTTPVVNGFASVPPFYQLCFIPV

For `C(=NCCN1CCOCC1)=NC1CCCCC1`, the values for the Potency in assay [1] and in assay [5] were over 11.4 µM and over 46 µM, respectively. Moreover, the activity change, negative = inhibition in assay [2] is -1.14%; in assay [3], 12.1%; in assay [6] it was 3.92% [at 11.4 µM]. In addition, in assay [4], the activity, negative = inhibition was 19.2%. Further, the result in assay [7] was inactive.
For the compound `O=[As](O)(O)c1ccc(Cc2ccc([As](=O)(O)O)cc2)cc1`, the Potency in assay [1] is over 11.4 µM; in assay [5], over 46 µM; in assay [8], over 9.22 µM. The activity change, negative = inhibition in [3] was -132% (active); in [6] it was -5.31% [at 11.4 µM]. Moreover, the activity, negative = inhibition in [4] is -5.31%. For the same compound, in [7], the call was inactive.
Consider `Cc1ccc(O)cc1` (tested in a mixture with another compound), for which the Potency is over 11.4 µM in assay [1] and over 46 µM in assay [5]. Besides, the activity change, negative = inhibition in [2] was 3.77%; in [3], 9.05%; in assay [6] it was 1.19% [at 11.4 µM]. In addition, the activity, negative = inhibition in assay [4] was -4.46%. Besides, the compound was classed as inactive in assay [7].
Consider `Nc1c(C(=O)Nc2ccc([As](=O)(O)O)cc2)cnc2nnnn12`, for which the Potency was over 11.4 µM in assay [1] and over 46 µM in [5]. Also, the activity change, negative = inhibition was 2.63% in [2], 25.5% in assay [3] and 0.733% [at 11.4 µM] in [6]. Also, in assay [4], the activity, negative = inhibition was -0.343%. The outcome in assay [7] was inactive.
For the compound `CC[C@@H]1CN2CCc3cc(OC)c(OC)cc3[C@H]2C[C@@H]1C[C@@H]1NCCc2cc(O)c(OC)cc21`, the results for the activity change, negative = inhibition in [2] and in assay [3] were -117% [at 17.2 µM] (active) and -126% [at 17.2 µM] (active), respectively. For the same compound, the Potency result in assay [9] and in [6] was “inactive” throughout. Further, in assay [4], the activity, negative = inhibition was -100% [at 17.2 µM] (active). The Potency in [5] and in [8] was over 20.6 µM throughout.
As to `COC(=O)c1c(C)ccc2c(O)c3c(cc12)C(=O)c1c2c(cc(O)c1C3=O)[C@@]1(C)O[C@@](C)(O2)[C@@H](O)[C@H](N(C)C)[C@H]1O`, the Potency in assay [1] was over 11.4 µM; in assay [9], 5.01 µM (active); in assay [5] it was over 46 µM; in assay [8], over 9.22 µM. The activity change, negative = inhibition in assay [3] is -7.69%; in assay [6], -7.99% [at 11.4 µM]. For the same compound, the activity, negative = inhibition in assay [4] was 10.6%. The compound was called inactive in assay [7].
Take `CN(C)CCC(C#N)(c1ccccc1)c1ccccc1`: the Potency in assay [1] was over 11.4 µM; in assay [5] it was over 46 µM; in assay [8], over 9.22 µM. Also, the activity change, negative = inhibition in assay [2] is 6.93%; in [6] it was 2.05% [at 11.4 µM]. Also, the activity, negative = inhibition in [4] is 6.64%. Also, in assay [7], the outcome was inactive.
As to `CS(=O)(=O)O[C@H]1CN2CCC1CC2`, the figures for the Potency in assay [1], in assay [5] and in assay [8] were over 11.4 µM, over 46 µM and over 9.22 µM, respectively. Moreover, the Potency entry in assay [9] is “inactive”. In addition, the activity change, negative = inhibition in assay [3] was -10.5%; in [6], 2.61% [at 11.4 µM]. The activity, negative = inhibition in assay [4] was -2.65%. Besides, the outcome in [7] was inactive.
Turning to `NNc1c(C(N)=O)c2c(N)ncnc2n1[C@@H]1O[C@H](CO)[C@@H](O)[C@@H]1O`, the Potency in [1] is over 11.4 µM; in assay [5], over 46 µM. The figures for the activity change, negative = inhibition in assay [9], in assay [3] and in assay [6] were -11.2% [at 2.29 µM], 6.43% and -2.85% [at 11.4 µM], respectively. Further, in [7], the compound was called inactive. The Potency result in assay [10] and in assay [11] was “inactive” each time.
